The source of these data is ChEMBL document CHEMBL3988442, “University of Dundee, Small-Polar-MMV Screening Library” (2021).

What all share (design): scale not given: direction of the effect not stated beside the values
Assay [1] concerns the target Protein translocase subunit SecA (Escherichia coli (strain K12)) (UniProt P10408). Briefly: Assay to Identify E. coli SecA ATPase Inhibitors. As to conditions: 30 µM. The assay is classed as functional.
The target of assay [2] is T1, Ubiquitin-activating enzyme e1, putative (Leishmania donovani (strain BPK282A1)) (UniProt E9BSI1).
T1 sequence (whole entry): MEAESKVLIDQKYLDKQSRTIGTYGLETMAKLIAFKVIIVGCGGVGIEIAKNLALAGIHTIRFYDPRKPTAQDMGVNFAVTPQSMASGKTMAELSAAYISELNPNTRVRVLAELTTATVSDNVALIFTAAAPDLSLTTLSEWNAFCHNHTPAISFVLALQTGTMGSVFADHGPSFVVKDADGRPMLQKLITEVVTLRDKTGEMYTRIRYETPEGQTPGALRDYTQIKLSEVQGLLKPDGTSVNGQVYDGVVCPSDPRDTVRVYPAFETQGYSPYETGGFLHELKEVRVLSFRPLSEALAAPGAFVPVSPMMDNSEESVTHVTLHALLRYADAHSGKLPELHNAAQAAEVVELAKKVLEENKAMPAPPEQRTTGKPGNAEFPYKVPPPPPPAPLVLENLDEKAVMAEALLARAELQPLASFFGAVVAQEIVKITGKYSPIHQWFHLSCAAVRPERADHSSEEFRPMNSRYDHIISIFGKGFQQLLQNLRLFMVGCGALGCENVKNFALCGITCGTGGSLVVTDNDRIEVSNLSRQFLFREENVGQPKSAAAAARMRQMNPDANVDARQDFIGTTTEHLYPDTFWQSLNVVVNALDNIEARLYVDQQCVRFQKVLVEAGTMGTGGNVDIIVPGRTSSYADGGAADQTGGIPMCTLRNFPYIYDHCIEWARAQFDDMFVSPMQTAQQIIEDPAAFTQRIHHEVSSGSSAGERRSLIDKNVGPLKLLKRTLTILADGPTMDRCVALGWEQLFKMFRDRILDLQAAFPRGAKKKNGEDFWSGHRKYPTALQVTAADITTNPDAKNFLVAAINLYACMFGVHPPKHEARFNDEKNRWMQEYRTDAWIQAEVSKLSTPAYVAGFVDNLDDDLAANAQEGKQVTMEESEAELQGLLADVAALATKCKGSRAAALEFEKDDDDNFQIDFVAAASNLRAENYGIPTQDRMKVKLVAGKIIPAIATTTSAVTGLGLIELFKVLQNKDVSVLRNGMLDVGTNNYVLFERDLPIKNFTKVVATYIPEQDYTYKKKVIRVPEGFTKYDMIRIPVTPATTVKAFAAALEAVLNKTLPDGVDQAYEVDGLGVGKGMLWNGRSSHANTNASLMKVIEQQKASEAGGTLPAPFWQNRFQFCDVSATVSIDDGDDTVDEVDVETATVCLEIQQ
Briefly: Leishmania donovani Ubiquitin Activating Enzyme (LdE1). As to conditions: 30 µM. In kind it is functional.

The target of assay [3] is Sialic acid-binding Ig-like lectin 9 (Homo sapiens) (UniProt Q9Y336). Briefly: Hs-Siglec9 ALPHAscreen SOP 20170721. The note with it: 10 µM. In general terms: Bead proximity is the source of the signal in Alpha formats.
Chain of Sialic acid-binding Ig-like lectin 9 (Homo sapiens) (Q9Y336 whole entry): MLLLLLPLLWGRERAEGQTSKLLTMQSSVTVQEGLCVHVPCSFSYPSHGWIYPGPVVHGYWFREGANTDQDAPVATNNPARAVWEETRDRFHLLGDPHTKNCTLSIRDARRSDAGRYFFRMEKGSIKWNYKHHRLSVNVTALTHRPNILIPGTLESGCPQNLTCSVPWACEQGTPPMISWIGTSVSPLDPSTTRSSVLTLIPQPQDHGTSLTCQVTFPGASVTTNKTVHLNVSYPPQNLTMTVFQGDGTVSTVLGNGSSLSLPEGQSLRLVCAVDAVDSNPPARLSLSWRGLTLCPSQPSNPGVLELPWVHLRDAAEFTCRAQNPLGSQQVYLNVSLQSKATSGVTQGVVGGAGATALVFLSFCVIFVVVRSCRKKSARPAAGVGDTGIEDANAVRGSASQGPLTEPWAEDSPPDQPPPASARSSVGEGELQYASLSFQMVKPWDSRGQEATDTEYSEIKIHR
Assay [4] has as its system Trypanosoma cruzi. The experiment in a line: Trypanosoma cruzi phosphomannomutase and mannose-1-phosphate guanylyltransferase assay. In kind it is functional. As to conditions: 10 µM.
The target in assay [5] is T2, Arginase-2, mitochondrial (Homo sapiens) (UniProt P78540).
T2 sequence (whole entry): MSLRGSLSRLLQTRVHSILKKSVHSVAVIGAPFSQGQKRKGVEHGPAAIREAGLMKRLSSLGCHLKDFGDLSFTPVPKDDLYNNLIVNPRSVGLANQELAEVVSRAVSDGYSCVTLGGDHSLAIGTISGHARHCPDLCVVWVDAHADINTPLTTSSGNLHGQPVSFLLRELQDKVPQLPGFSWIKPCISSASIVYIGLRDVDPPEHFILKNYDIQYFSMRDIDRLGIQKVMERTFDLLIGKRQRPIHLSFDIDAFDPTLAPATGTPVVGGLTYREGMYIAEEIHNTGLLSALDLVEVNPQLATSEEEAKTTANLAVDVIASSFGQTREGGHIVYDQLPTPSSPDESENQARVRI
The experiment in a line: in vitro enzyme assay to detect the production of urea directly proportional to the activity of Arginase II. Note: in the data most compounds retested in dose-response had high values. The assay is classed as functional. The note with it: 33.3 µM.

In assay [6] the target is T3, Proteasome subunit beta (Trypanosoma cruzi) (UniProt O96673).
T3 sequence (whole entry): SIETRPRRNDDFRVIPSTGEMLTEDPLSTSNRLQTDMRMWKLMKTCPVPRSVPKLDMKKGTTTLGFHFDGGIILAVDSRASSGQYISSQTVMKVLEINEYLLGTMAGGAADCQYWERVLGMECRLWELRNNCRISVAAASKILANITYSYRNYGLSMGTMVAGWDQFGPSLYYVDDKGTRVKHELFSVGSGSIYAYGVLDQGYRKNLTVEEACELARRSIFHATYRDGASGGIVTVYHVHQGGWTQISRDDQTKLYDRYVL
The experiment in a line: Trypanosoma cruzi proteasome chymotrypsin-like activity (TcProtChymo) assay. Note: in the data most compounds retested in dose-response had high values. The assay is classed as functional. As to conditions: 9.37 µM.

For assay [7], the species on record is Homo sapiens. The experiment in a line: To identify inhibition of the IFN signalling (Jak-Stat) pathway via expression of an eGFP reporter gene under the control of an IFN-stimulated response element (ISRE) containing MxA promoter. The assay is classed as functional. As to conditions: 30 µM.
For assay [8], the target named is T4, Tyrosyl-tRNA synthetase, putative (Trypanosoma cruzi (strain CL Brener)) (UniProt Q4DSP6).
T4 sequence (whole entry): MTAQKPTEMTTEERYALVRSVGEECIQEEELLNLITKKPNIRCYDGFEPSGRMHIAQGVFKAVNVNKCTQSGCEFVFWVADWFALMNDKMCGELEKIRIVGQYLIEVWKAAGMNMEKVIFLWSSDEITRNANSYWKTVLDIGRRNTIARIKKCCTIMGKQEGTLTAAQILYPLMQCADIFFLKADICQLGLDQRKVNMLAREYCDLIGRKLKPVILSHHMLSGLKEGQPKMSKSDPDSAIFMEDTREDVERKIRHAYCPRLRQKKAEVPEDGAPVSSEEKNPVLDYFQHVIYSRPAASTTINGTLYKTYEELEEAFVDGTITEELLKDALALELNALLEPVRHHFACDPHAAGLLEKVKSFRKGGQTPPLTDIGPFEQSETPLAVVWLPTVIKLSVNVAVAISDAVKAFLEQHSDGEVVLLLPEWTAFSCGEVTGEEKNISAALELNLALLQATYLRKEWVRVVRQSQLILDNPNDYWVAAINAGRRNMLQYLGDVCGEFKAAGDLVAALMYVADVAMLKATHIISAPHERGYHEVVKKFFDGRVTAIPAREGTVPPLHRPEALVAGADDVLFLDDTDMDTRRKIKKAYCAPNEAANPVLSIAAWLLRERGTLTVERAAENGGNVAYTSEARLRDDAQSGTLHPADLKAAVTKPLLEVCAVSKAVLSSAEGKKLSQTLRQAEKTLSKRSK
Briefly: Trypanosoma cruzi tyrosyl tRNA synthetase (TcYRS) _High Tyrosine SOP. Note: in the data most compounds retested in dose-response had high values. In kind it is functional. The note with it: 30 µM.

The target in assay [9] is T4, Tyrosyl-tRNA synthetase, putative (Trypanosoma cruzi (strain CL Brener)). The experiment in a line: Trypanosoma cruzi tyrosyl tRNA synthetase (TcYRS) SOP. In kind it is functional. The note with it: 30 µM.
Assay [10] addresses Chromo domain-containing protein 1 (Saccharomyces cerevisiae (strain ATCC 204508 / S288c) (Baker's yeast)) (UniProt P32657). Briefly: ScCHD-1 Enzyme Inhibition Assay. Note: in the data most compounds retested in dose-response had high values. In kind it is functional. As to conditions: 30 µM.

Molecules are shown by their SMILES. For some of these results: Results with a measured potency or affinity are listed apart.

Chain of Protein translocase subunit SecA (Escherichia coli (strain K12)) (P10408 whole entry): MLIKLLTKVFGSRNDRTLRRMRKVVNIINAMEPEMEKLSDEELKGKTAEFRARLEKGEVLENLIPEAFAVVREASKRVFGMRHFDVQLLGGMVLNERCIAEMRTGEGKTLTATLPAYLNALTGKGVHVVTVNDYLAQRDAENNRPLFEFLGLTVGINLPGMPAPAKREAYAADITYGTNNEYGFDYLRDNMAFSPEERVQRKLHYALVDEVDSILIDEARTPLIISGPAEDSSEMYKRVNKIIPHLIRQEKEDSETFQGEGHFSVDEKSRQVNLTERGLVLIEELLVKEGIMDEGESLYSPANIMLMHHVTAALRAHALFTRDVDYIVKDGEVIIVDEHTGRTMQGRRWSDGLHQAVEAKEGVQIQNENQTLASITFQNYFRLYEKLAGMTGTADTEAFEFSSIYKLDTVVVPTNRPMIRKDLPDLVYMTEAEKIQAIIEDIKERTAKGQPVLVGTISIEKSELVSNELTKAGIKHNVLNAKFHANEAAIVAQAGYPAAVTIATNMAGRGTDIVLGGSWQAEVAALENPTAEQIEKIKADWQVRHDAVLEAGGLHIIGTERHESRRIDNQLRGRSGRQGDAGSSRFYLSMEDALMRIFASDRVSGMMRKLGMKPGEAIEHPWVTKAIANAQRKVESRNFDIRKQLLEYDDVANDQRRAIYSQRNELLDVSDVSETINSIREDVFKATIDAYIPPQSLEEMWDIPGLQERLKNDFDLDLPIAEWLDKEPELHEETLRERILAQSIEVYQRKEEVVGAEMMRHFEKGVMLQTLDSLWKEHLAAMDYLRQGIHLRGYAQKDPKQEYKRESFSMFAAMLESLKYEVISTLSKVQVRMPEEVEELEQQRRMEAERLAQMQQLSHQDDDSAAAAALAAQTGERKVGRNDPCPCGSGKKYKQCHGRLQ
Chain of Chromo domain-containing protein 1 (Saccharomyces cerevisiae (strain ATCC 204508 / S288c) (Baker's yeast)) (P32657 whole entry, the tested form may be a part): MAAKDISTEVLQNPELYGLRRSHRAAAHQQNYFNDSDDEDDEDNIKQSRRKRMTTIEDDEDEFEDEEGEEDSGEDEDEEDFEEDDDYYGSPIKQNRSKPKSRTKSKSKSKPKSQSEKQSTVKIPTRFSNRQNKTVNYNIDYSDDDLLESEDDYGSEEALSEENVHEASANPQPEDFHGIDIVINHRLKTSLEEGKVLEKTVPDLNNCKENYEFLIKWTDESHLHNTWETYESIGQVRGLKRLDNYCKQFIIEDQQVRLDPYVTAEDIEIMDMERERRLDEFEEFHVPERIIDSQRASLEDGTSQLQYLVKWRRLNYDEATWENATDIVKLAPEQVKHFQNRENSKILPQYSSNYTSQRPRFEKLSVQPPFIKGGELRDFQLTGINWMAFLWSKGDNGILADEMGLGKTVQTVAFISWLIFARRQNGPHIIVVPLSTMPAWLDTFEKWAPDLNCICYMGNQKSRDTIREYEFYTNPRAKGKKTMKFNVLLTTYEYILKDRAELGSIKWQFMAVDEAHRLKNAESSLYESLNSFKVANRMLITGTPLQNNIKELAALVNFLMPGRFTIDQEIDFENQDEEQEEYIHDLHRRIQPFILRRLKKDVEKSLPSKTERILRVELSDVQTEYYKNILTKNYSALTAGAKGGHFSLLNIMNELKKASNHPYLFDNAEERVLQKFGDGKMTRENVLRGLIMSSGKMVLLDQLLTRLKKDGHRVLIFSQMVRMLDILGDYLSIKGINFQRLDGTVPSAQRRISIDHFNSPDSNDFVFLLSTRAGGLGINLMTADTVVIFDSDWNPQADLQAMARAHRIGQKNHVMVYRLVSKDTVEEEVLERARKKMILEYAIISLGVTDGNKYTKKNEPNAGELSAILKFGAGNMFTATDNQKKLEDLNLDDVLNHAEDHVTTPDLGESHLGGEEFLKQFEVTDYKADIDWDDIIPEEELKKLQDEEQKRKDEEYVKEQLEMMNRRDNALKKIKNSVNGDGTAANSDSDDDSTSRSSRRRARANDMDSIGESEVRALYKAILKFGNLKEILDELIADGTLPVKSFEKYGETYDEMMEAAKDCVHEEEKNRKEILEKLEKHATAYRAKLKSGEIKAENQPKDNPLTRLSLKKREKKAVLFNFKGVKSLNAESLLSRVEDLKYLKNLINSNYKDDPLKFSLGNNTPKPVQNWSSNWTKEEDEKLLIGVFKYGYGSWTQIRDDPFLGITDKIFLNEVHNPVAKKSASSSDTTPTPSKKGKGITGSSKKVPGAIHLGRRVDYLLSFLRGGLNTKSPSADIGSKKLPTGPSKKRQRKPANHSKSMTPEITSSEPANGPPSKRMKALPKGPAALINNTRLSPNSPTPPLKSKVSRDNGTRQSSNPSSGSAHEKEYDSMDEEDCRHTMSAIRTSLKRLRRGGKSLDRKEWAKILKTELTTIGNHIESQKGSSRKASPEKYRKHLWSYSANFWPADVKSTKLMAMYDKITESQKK

For `CC(C)N(C)CC(=O)N1CCCC(c2ccc(C(=O)O)cc2)C1` (stereo not given), the Percent Effect is -7.71% in assay [1]; 5.41% in assay [2]; 3.58% in assay [3]; 8.44% in assay [4]; -1.05% in [5]; 1.71% in assay [6]. Moreover, the Percent Effect in assay [7] is -11.9%; in assay [8] it was 7.98%; in [9], 17.1%; in assay [10], -2.58%.

With `c1cnnc(N2CCCC(NCc3nnc(-c4ccco4)o3)C2)c1` (stereo not given), the Percent Effect is -0.0972% in [1]; 25.6% in assay [2]; -15.5% in assay [3]; 1.03% in assay [4]; -0.82% in assay [5]; 25.2% in assay [6]. Moreover, the Percent Effect in assay [7] is -0.0242%; in [8], 9.09%; in [9], 22.9%; in assay [10] it was -1.66%.

Take `CCNC(=O)N1CCN(C(=O)c2cc(Cl)cc3cccnc23)CC1`: the Percent Effect in [1] is -1.06%; in [2] it was 0%; in assay [3], 3.31%; in [4] it was -1.03%; in [5] it was 3.28%; in assay [6], 7.93%. Also, the Percent Effect in [7] was 6.48%; in [8], -0.478%; in assay [9], -1.21%; in [10], 2.64%.

In the case of `CN(C)S(=O)(=O)N1CCN(C(=O)c2ccc3ccn(C)c3c2)CC1`, the Percent Effect in assay [1] is -5.48%; in assay [2] it was 8.11%; in assay [3] it was 12%; in assay [4] it was 5.72%; in assay [5] it was 8.74%; in assay [6], 13.9%. Besides, the Percent Effect in [7] is 5.78%; in assay [8], 2.66%; in assay [9] it was 9.76%; in assay [10], -5.25%.

Take `Clc1ccc(OCCCN2CCN(c3cnccn3)CC2)cc1`: the Percent Effect in assay [1] is -2.88%; in assay [2] it was -7.79%; in assay [3] it was 9.41%; in assay [4], -0.933%; in [5], -2.66%; in assay [6], -2.63%. The Percent Effect in [7] was 3.86%; in assay [8], 11.8%; in assay [9] it was 23.5%; in assay [10], -3.92%.

As to `O=C(c1ccc(OCC2CC2)nc1)N1CCCC(n2ccnc2)C1` (stereo not given), the Percent Effect in assay [1] was -2.4%; in assay [2] it was 12.8%; in assay [3], -6.85%; in [4], 2.72%; in assay [5], 6.97%; in assay [6], 9.64%. In addition, the Percent Effect is 5.6% in assay [7], 8.13% in assay [8], 22.9% in [9] and -4.73% in assay [10].

For `CN1CCOC(CNC(=O)Cc2ccccc2F)C1` (stereo not given), the Percent Effect was -1.65% in [1]; 15.4% in assay [2]; -3.95% in assay [3]; 3.47% in assay [4]; 4.1% in assay [5]; 8.11% in assay [6]. Besides, the Percent Effect in [7] was -18.4%; in assay [8], 7.18%; in [9], 25.3%; in [10] it was -5.49%.

Take `O=C(Cc1ccccc1Cl)N1CCCC(n2cncn2)C1` (stereo not given): the Percent Effect in assay [1] was -7.8%; in assay [2] it was 5.13%; in assay [3], 0.737%; in assay [4] it was -2.91%; in assay [5], 4.51%; in assay [6] it was -2.65%. Further, the Percent Effect in [7] was 22.2%; in assay [8] it was 2.39%; in [9] it was 8.43%; in assay [10] it was 1.66%.

`Cc1cccc(CN2C[C@@H]3COC[C@]3(CNC(=O)c3ccsc3)C2)n1`: the Percent Effect in assay [1] was -7.55%; in [2] it was 9.09%; in assay [3], -4.17%; in assay [4], 1.27%; in assay [5], -3.64%; in assay [6] it was 22.3%. Moreover, the Percent Effect in assay [7] is -5.86%; in [8], 7.89%; in assay [9] it was 12.8%; in [10], 108%.

As to `CCOc1cc(CNC(=O)N2CCC(Cc3cnn(C)c3)C2)ccn1` (stereo not given), the Percent Effect in [1] is -2.64%; in assay [2] it was -2.56%; in assay [3], 1.57%; in assay [4] it was 9.11%; in [5], 0.82%; in [6], 2.13%. Moreover, the Percent Effect was 4.43% in assay [7], 3.35% in assay [8], 6.02% in assay [9] and -0.605% in assay [10].
